Data on 24 compounds can be found in PubChem BioAssay (Tox21).

Test [1] is described as follows: qHTS RealTime-Glo MT Cell Viability Assay in HEK293 cells - 0 hour (AID 1224880). Further: top concentration of the series differs between compounds; nearly all actives have a fitted effect of over 45% in size. A digest of the protocol: (§1)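 HEK293 + NanoLuc + prosubstrate, 600 cells/well; 5 h, 37 C/5% CO2; compound 23 nL in DMSO by pintool; 37 C; luminescence read at 0, 8, 16, 24, 32 and 40 h time points.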
Background: qHTS replaces the single test concentration by a dilution series.

Test [2] can be described thus: A CellTox Green Cytotoxicity Assay to monitor cytotoxicity in HEK293 cells - 32 hour (AID 1224881). Further: nearly all actives have a fitted effect of over 40% in size. Further: potency means the concentration at half of the fitted maximal effect. A digest of the protocol:
(§2)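 Tox21 screen in HEK293: membrane-impermeant cyanine dye fluoresces on binding dead-cell DNA; compound pinned 5 h post-seeding, plates held at 37 C, signal read repeatedly through 40 h.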

Test [3] is described as follows: A CellTox Green Cytotoxicity Assay to monitor cytotoxicity in HepG2 cells - 0 hour (AID 1224882). Further: nearly all actives have a fitted effect of over 35% in size. An outline of the steps:
(§3)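 Measurements at 0, 8, 16, 24, 32 and 40 h of treatment captured CellTox Green fluorescence in HepG2 cells that had been co-plated with reagent and preincubated 5 h at 37 C/5% CO2.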

Test [4] can be described thus: A CellTox Green Cytotoxicity Assay to monitor cytotoxicity in HepG2 cells - 32 hour (AID 1224883). Further: nearly all actives have a fitted effect of over 50% in size. Further: potency means the concentration at half of the fitted maximal effect. An outline of the steps:
as §3

Test [5] can be described thus: A CellTox Green Cytotoxicity Assay to monitor cytotoxicity in HEK293 cells - 8 hour (AID 1224884). Further: nearly all actives have a fitted effect of over 35% in size. An outline of the steps:
as §2

Test [6] in a line: qHTS RealTime-Glo MT Cell Viability Assay in HepG2 cells - 16 hour (AID 1224885). Further: nearly all actives have a fitted effect of over 50% in size. A digest of the protocol: (§4)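 Tox21 10K library screened in qHTS format on HepG2 cells carrying RealTime-Glo reagents. Compounds were added after a 5 h preincubation, and the luminescent signal from continuous culture was measured repeatedly during 40 h treatment.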
Test [7] can be described thus: qHTS RealTime-Glo MT Cell Viability Assay in HEK293 cells - 24 hour (AID 1224886). Further: nearly all actives have a fitted effect of over 50% in size. Further: potency means the concentration at half of the fitted maximal effect. An outline of the steps:
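Luminescence generated by NanoLuc from substrate produced by living HEK293 cells served as the viability signal. Each value reflects the reading at its stated time point during continuous 40 h compound exposure at 37 C.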

Test [8] is described as follows: qHTS RealTime-Glo MT Cell Viability Assay in HEK293 cells - 8 hour (AID 1224887). Further: nearly all actives have a fitted effect of over 50% in size. Further: potency means the concentration at half of the fitted maximal effect. A digest of the protocol: as §1
The nature of test [9]: A CellTox Green Cytotoxicity Assay to monitor cytotoxicity in HEK293 cells - 16 hour (AID 1224888). Further: nearly all actives have a fitted effect of over 35% in size. A digest of the protocol: as §2
Test [10] in a line: qHTS RealTime-Glo MT Cell Viability Assay in HepG2 cells - 0 hour (AID 1224889). Further: nearly all actives have a fitted effect of over 50% in size. An outline of the steps: as §4

SMILES strings stand for the structures. Results filed as inconclusive are left out. The source made the active and inactive calls. The call rests on the fitted dose curve; in most records, active means well fitted curve in the direction sought with a large enough effect in the repeat runs; inconclusive means weak or mixed curves; inactive means no such curve, though single readings can be large; an effect the other way counts as inactive or inconclusive.

As to `Cc1nc2ccccn2c(=O)c1CCN1CCC(C(=O)c2ccc(F)cc2)CC1`, the Potency result in [1], in test [2], in test [3], in [4], in test [5] and in test [6] was “inactive” in each case. Also, the Potency result in [9] and in test [10] was “inactive” each time. The results for the Potency in test [7] and in test [8] were 7.56 µM (active) and 8.49 µM (active), respectively.

For the compound `Cc1cc(O)c(C(C)C)cc1Cl`, the Potency entry in test [1], in [3], in [5], in test [6], in test [7] and in test [8] was “inactive” each time. Also, the Potency result in test [9] and in [10] was “inactive” each time. In addition, the values for the Potency in [2] and in test [4] were 38.9 µM (active) and 34.7 µM (active), respectively.

For the compound `O=S(=O)(c1ccccc1)c1ccc(Cl)cc1`, the Potency result in test [1], in test [2], in [3], in [4], in test [5] and in [6] was “inactive” each time. The Potency result in [7], in test [8], in [9] and in test [10] was “inactive” each time.

Consider `CCC(C(=O)OCCOCCN(CC)CC)c1ccccc1` (stereo not drawn), for which the Potency result in test [1], in test [2], in test [3], in test [4], in test [5] and in test [6] was “inactive” in each case. For the same compound, the Potency result in test [7], in test [8] and in [9] was “inactive” each time.

Consider `CC(=O)Nc1ccccc1C`, for which the Potency entry in [1], in test [2], in test [3], in test [4], in test [5] and in test [6] was “inactive” each time. The Potency result in [7], in test [8], in [9] and in [10] was “inactive” in each case.

With `Cc1oncc1C(=O)Nc1ccc(C(F)(F)F)cc1`, the Potency result in test [1], in test [2], in [3], in [4], in test [5] and in test [6] was “inactive” in each case. In addition, the Potency result in test [7], in test [8] and in test [9] was “inactive” in each case.

As for `CN1C(=O)CC(C)(c2ccccc2)C1=O` (stereo not drawn), the Potency entry in test [1], in test [2], in test [3], in test [4], in [5] and in test [6] was “inactive” throughout. Also, the Potency entry in test [7], in test [8], in test [9] and in test [10] was “inactive” in each case.

For the compound `C=CCNc1nc(NCC=C)nc(N2CCN(C(c3ccc(F)cc3)c3ccc(F)cc3)CC2)n1`, the Potency entry in test [1], in test [2], in test [3], in [4], in test [5] and in [6] was “inactive” throughout. The Potency entry in [7], in [8], in [9] and in [10] was “inactive” in each case.

Consider `CCC(C)=O`, for which the Potency result in test [1], in test [2], in test [3], in test [4], in test [5] and in test [6] was “inactive” each time. The Potency entry in [7], in [8] and in [9] was “inactive” throughout.

As for `CCOC(=O)/C=C/C(=O)O`, the Potency entry in test [1], in test [2], in test [3], in test [4], in test [5] and in [6] was “inactive” in each case. The Potency result in [7], in [8], in test [9] and in test [10] was “inactive” in each case.

In the case of `CC(C)CCCC(=O)O`, the Potency entry in test [1], in [2], in [3], in test [4], in test [5] and in test [6] was “inactive” each time. In addition, the Potency entry in test [7], in test [8] and in test [9] was “inactive” in each case.

Regarding `CCCOC(=O)c1ccc(C(=O)OCCC)nc1`, the Potency entry in test [1], in test [2], in [3], in [4], in test [5] and in test [6] was “inactive” throughout. Besides, the Potency entry in test [7], in test [8], in test [9] and in test [10] was “inactive” each time.

Turning to `Brc1cc(-c2ccc(Br)c(Br)c2Br)cc(Br)c1Br`, the Potency entry in test [1], in test [2], in test [3], in test [4], in test [5] and in test [6] was “inactive” throughout. Besides, the Potency entry in test [7], in test [8] and in test [9] was “inactive” throughout.

As to `CCCCN(CCCC)CCCOC(=O)c1ccc(N)cc1`, the Potency entry in test [1], in test [2], in test [3], in test [4], in test [5] and in [6] was “inactive” each time. Also, the Potency result in [7], in [8], in test [9] and in test [10] was “inactive” in each case.

On to `CCCCCCOC(=O)CCCCCCCC(=O)OCCCCCC`, for which the Potency entry in test [1], in test [2], in test [3], in [4], in [5] and in test [6] was “inactive” throughout. Also, the Potency result in test [7], in [8] and in test [9] was “inactive” throughout.

Take `CCn1nc(C)c2c1C(=O)NCC(c1ccc(O)cc1)=N2`: the Potency entry in [1], in test [2], in [3], in test [4], in test [5] and in [6] was “inactive” each time. The Potency entry in test [7], in [8], in test [9] and in test [10] was “inactive” throughout.

On to `Oc1cc(O)c(Cl)cc1Cl`, for which the Potency result in test [1], in test [2], in test [3], in [4], in [5] and in test [6] was “inactive” in each case. Further, the Potency entry in test [7], in test [8], in test [9] and in test [10] was “inactive” each time.

Regarding `CC1CC(O)CC(C)(C)C1` (stereo not drawn), the Potency entry in test [1], in test [2], in test [3], in test [4], in test [5] and in test [6] was “inactive” in each case. The Potency entry in test [7], in [8], in test [9] and in test [10] was “inactive” in each case.

Take `C=C(C)C(=O)OCCOC(=O)CC(C)=O`: the Potency entry in test [1], in test [2], in [3], in [4], in [5] and in [6] was “inactive” throughout. Besides, the Potency result in test [7], in test [8], in test [9] and in test [10] was “inactive” throughout.

As for `CN1CCCN=C1/C=C/c1cccs1`, the Potency entry in [1], in test [2], in [3], in test [4], in test [5] and in test [6] was “inactive” each time. Besides, the Potency entry in test [7], in test [8] and in [9] was “inactive” in each case.

For `CC(C)OCC1CO1` (stereo not drawn), the Potency entry in test [1], in test [2], in test [3], in test [4], in test [5] and in test [6] was “inactive” throughout. The Potency entry in test [7], in test [8], in test [9] and in [10] was “inactive” in each case.

Regarding `NC(=O)Nc1ccc(Cl)c(Cl)c1`, the Potency entry in test [1], in [2], in test [3], in test [4], in test [5] and in test [6] was “inactive” each time. In addition, the Potency entry in test [7], in test [8], in test [9] and in test [10] was “inactive” each time.

Take `CCCCCCCCSCCO`: the Potency result in [1], in test [2], in test [3], in test [5], in [6] and in test [7] was “inactive” throughout. For the same compound, the Potency entry in test [8], in test [9] and in test [10] was “inactive” in each case. For the same compound, the Potency in [4] was 43.6 µM (active).

For `Cc1ccccc1N1C(=O)c2cc(S(N)(=O)=O)c(Cl)cc2NC1C` (stereo not drawn), the Potency result in [1], in test [2], in test [3], in test [4], in [5] and in test [6] was “inactive” each time. In addition, the Potency result in test [7], in [8], in test [9] and in test [10] was “inactive” throughout.
